According to the supplement of paper PMC10981050:
Structures can show the parent of a compound that is named as a salt.

Each compound was assayed on MOLM14 (assay: cell viability relative to vehicle control; higher = less cytotoxic). Conditions: 10 µM; SRSF2 genotype: SRSF2 wt/wt.
In short: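 Each screen used CRISPR-edited mutant and wild-type clones from four leukaemia lines. Compounds were acoustically dispensed at a single 10 µM dose, and CellTiter-Glo luminescence was read after 48 h with the supernatant first removed. Viability was analysed in Genedata Screener and given as percent of the on-plate vehicle control.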
With `Cc1csc(-c2nnc(Nc3ccc(Oc4ncccc4-c4ccnc(N)n4)cc3)c3ccccc23)c1` the cell viability was 30.5%. `CN1CCC(c2c(O)cc(O)c3c(=O)cc(-c4ccccc4Cl)oc23)C(O)C1` (stereo not given) [Flavopiridol (Alvocidib) HCl] was tested, and the cell viability was 0.54%. For `Cc1ccc(C(C)C)c(O)c1` [Thymol], the cell viability was 105%. `CN1CCN(c2ccc(Nc3cc(-c4cccc(-n5ccc6cc(C7CC7)cc(F)c6c5=O)c4CO)cn(C)c3=O)nc2)CC1` showed a cell viability of 1.57%. `NS(N)(=O)=O` [Sulfamide] showed a cell viability of 107%. `COc1ccc(Oc2cc(C)c(-c3csc(NC(=O)c4ccncc4)n3)c(C)c2)cc1` showed a cell viability of 25.9%. `Cc1c(O)c(=O)ccn1C` [Deferiprone] was tested, and the cell viability was 93.9%. In the case of `CCCCCCNC(=O)n1cc(F)c(=O)[nH]c1=O` [Carmofur], the cell viability is reported as 27.3%. In the case of `C[C@@H]1COCCN1c1cc(C2([S@](C)(=N)=O)CC2)nc(-c2cc[nH]c3nccc2-3)n1`, the cell viability is reported as 5.99%. `Cc1nc(Nc2cnn(C3CCNCC3)c2)nc2c1N(C)C(=O)c1cc3ccccc3cc1N2C` gave a cell viability of 5.53%. `CCCOc1ccc2[nH]c(NC(=O)OC)nc2c1` [Oxibendazole] was tested, and the cell viability was 3.24%. Compound `COC1=CC(=O)c2ccccc2C1=O` [2-Methoxy-1,4-naphthoquinone] has a cell viability of 17.5%. For `CC(=O)c1ccc2c(c1)c1cc(C(C)=O)ccc1n2CCNC(C)C`, the cell viability was 0.66%. Compound `CC(C(=O)O)c1ccc2c(c1)CC(=O)c1ccccc1S2` (stereo not given) [Zaltoprofen] has a cell viability of 98.8%. `CC(C)Oc1ccc(C(=O)N[C@H](CNC(=O)CN(C)C)Cc2ccc(-c3cn4cccc([C@H](C)O)c4n3)cc2)cc1Cl` gave a cell viability of 1.72%. `NC(=O)c1cccc2cn(-c3ccc([C@@H]4CCCNC4)cc3)nc12` [MK-4827(Niraparib) tosylate] was tested, and the cell viability was 7.47%. For `O=C(O)Cc1ccccc1Nc1c(Cl)cccc1Cl` [Diclofenac Sodium], the cell viability was 100%. `C#CC1(O)CC[C@H]2[C@@H]3CCC4=CC(=O)CC[C@@H]4[C@H]3CC[C@@]21CC` (stereo not given in full) [Norgestrel] showed a cell viability of 108%. Compound `COC(=O)C1=C(C)NC(C)=C(C(=O)OCCN2CCN(C(c3ccccc3)c3ccccc3)CC2)C1c1cccc([N+](=O)[O-])c1` (stereo not given) [Manidipine (Manyper)] has a cell viability of 64.2%. In the case of `CN(C)N(C)C(=O)[C@@]1(Cc2ccccc2)CCCN(C(=O)[C@@H](Cc2c[nH]c3ccccc23)NC(=O)C(C)(C)N)C1` [Anamorelin], the cell viability is reported as 78.8%. Work on `O=C(O)CCCCC(CCSCc1ccccc1)SCc1ccccc1` (stereo not given) yielded a cell viability of 103%. `COc1ccc(C(=O)C(=O)c2ccc(OC)cc2)cc1` was tested, and the cell viability was 106%. `CNC(=O)c1cc(Oc2ccc(NC(=O)Nc3ccc(Cl)c(C(F)(F)F)c3)cc2)ccn1` [Sorafenib Tosylate] showed a cell viability of 11.5%. Work on `C[C@@H](O)[C@H]1C(=O)N2C(C(=O)O)=C(S[C@@H]3CN[C@H](C(=O)N(C)C)C3)[C@H](C)[C@H]12` [Meropenem] yielded a cell viability of 101%. With `COC(=O)C1=C(C)NC(C)=C(C(=O)OCC(C)C)C1c1ccccc1[N+](=O)[O-]` (stereo not given) [Nisoldipine] the cell viability was 34.7%. With `COc1cccc(/C=N/N(C(=O)C(F)(F)F)c2ccc(C)cc2C)c1` the cell viability was 105%. `CN(CC(=O)N(Cc1ccc(C2CCCCC2)cc1)c1ccc(C(=O)O)cc1)S(=O)(=O)c1c(F)c(F)c(F)c(F)c1F` was tested, and the cell viability was 0.15%. `C=CC(=O)Nc1cccc(Oc2nc(Nc3ccc(N4CCN(C)CC4)cc3)ncc2Cl)c1` was tested, and the cell viability was -0.03%. In the case of `CO[C@@]12[C@H](COC(N)=O)C3=C(C(=O)C(C)=C(N)C3=O)N1C[C@@H]1N[C@@H]12` [Mitomycin C], the cell viability is reported as 0.37%. In the case of `Clc1cccc(-c2nnnn2Cc2cccnc2)c1Cl`, the cell viability is reported as 108%. `Cc1cccc(Nc2ccncc2S(=O)(=O)NC(=O)NC(C)C)c1` [Torsemide (Demadex)] gave a cell viability of 101%. Compound `O=c1cc(-c2ccc(O)cc2)oc2cc(O)c([C@@H]3O[C@H](CO)[C@@H](O)[C@H](O)[C@H]3O)c(O)c12` [Isovitexin] has a cell viability of 95.9%. `C=C1[C@@H]2CC[C@@H](C2)C1(C)C` [Camphene] was tested, and the cell viability was 108%. With `CN(C)c1cccc(-c2c3c(=O)n(-c4ccccc4Cl)[nH]c3cc(=O)n2C)c1` the cell viability was 99.7%. Compound `CO[C@H]1C[C@@H]2CC[C@@H](C)[C@@](O)(O2)C(=O)C(=O)N2CCCC[C@H]2C(=O)O[C@H]([C@H](C)C[C@@H]2CC[C@H](n3cnnn3)[C@H](OC)C2)CC(=O)[C@H](C)/C=C(\C)[C@@H](O)[C@@H](OC)C(=O)[C@H](C)C[C@H](C)/C=C/C=C/C=C/1C` [Zotarolimus (ABT-578)] has a cell viability of 56.5%.
